{"source": "PubChem BioAssay (EPA / NIEHS)", "note": "Calls of active or inactive are those of the source. How the source made its calls: active means hit-call score of the fitted dose curve at least 0.9, where 1 is the maximum; inactive means score below 0.9.", "data": [{"test": "APR_HepG2_NuclearSize_1hr: Apredica 1-hour HepG2 Assay for Nuclear Size (AID 2282670)", "conditions": "high-content imaging, actives raise or lower the signal", "protocol": "APR_HepG2_1hr is a cell-based, multiplexed-readout assay that uses HepG2, a human liver cell line, with measurements taken at 1 hour after chemical dosing in a 384-well plate.APR_HepG2_NuclearSize_1hr is one of 10 assay component(s) measured or calculated from the APR_HepG2_1hr assay. It is designed to make measurements of cell phenotype, a form of morphology reporter, as detected with fluorescence intensity signals by HCS Fluorescent Imaging technology.Data from the assay component APR_HepG2_NuclearSize_1hr was analyzed into 1 assay endpoint. This assay endpoint, APR_HepG2_NuclearSize_1hr, was analyzed with bidirectional fitting relative to DMSO as the negative control and baseline of activity. Using a type of morphology reporter, measures of all nuclear dna for gain or loss-of-signal activity can be used to understand the signaling at the nuclear-level. Furthermore, this assay endpoint can be referred to as a primary readout, because this assay has produced multiple assay endpoints where this one serves a signaling function. To generalize the intended target to other relatable targets, this assay endpoint is annotated to the cell morphology intended target family, where the subfamily is organelle conformation.\nCells were treated with dimethyl sulfoxide (DMSO) as a solvent control at a final concentration of 0.5% v/v or with compounds in DMSO with a resulting final DMSO concentration of 0.5% v/v. Compound treatment was done at concentrations of 0.39, 0.78, 1.56, 3.12, 6.24, 12.5, 25, 50, 100, and 200 uM in duplicate on each plate. Cells were treated with compounds for 1, 24, or 72 hr. Carbonyl […] m-chloro-phenylhydrazone (CCCP) and taxol were used as positive controls for mitochondrial function and cytoskeletal stability, respectively; DMSO served as the negative control for this experiment. Cells were fixed by the direct addition of 50 uL formaldehyde in Hank's Balanced Salt Solution (HBSS) to a final concentration of 3.7%. After incubation in the fixation medium for 30 min at room temperature (293-298 K), cells were rinsed twice with HBSS and treated with cell permeabilization buffer (16 uL of 0.5% Triton X-100) for 10 min at room temperature (293-298 K) before labeling. For mitochondrial membrane potential and mitochondrial measurements, pre-fixed cells were incubated with 50 uL of MitoTracker Red CMXRos (Invitrogen) at a concentration of 250 nM for 30 min before fixation. In the remaining cases, post-fixed cells were labeled by incubation with a multiplexed mixture of primary antibodies in HBSS for 60 min at room temperature (293-298 K) to detect immunoreactivity of c-Jun (1:500), phospho-histone H3 (1:100), phospho-histone H2A.x (1:200), p53 (1:400), alpha-tubulin (1:200) and Hoechst 33342 (2 ug/mL). Cells were labeled for multiplexed imaging on two separate plates: a) Hoechst 33342, MitoTracker Red, phospho-histone H3, and alpha-tubulin, and b) Hoechst 33342, phospho-histone H2A.x, and c-Jun. A final rinse with HBSS (50 uL) was performed before analysis. The primary and secondary antibodies for the proteins were phospho-histone H3 (rabbit anti-phospho-histone H3 and FITC-donkey anti-rabbit IgG), phospho-histone H2A.x (mouse anti-phospho-histone H2A.x and FITC-donkey anti-mouse IgG), c-Jun (rabbit anti-phospho-c-Jun and Cy3-donkey anti-rabbit IgG), p53 (sheep anti-p53 and Cy5-donkey anti-sheep IgG), alpha-tubulin (mouse anti-alpha-tubulin and Cy5-donkey anti-mouse IgG). These antibodies are available as the CellCiphr HepG2 assay kit (Millipore).Digital images of each well were captured using a Cellomics ArrayScan VTI (Thermo Scientific Cellomics) (0.8 NA objective, 0.63x optical coupler, and XF-93 filter set) at 20x magnification. The images were acquired using the autofocus feature of the ArrayScan instrument, which entails the following steps. First, the camera focuses on channel 1 (Hoechst 33342), where nuclei are identified. Second, a Z offset of 1 um is used for capturing mitochondria (MitoTracker Red). […]", "values": [{"compound": "CCCCOCN(C(=O)CCl)c1c(CC)cccc1CC", "outcome": "inactive"}, {"compound": "CC(C)C1(C)N=C(c2ncccc2C(=O)O)NC1=O", "note": "(stereo not given)", "outcome": "inactive"}, {"compound": "Cc1c(COC(=O)[C@@H]2[C@H](/C=C(\\Cl)C(F)(F)F)C2(C)C)cccc1-c1ccccc1", "outcome": "inactive"}, {"compound": "O=C1C2CC=CCC2C(=O)N1SC(Cl)(Cl)Cl", "note": "(stereo not given)", "outcome": "inactive"}, {"compound": "OC(c1ccc(Cl)cc1)(c1ccc(Cl)cc1)C(Cl)(Cl)Cl", "AC50": "110 µM (active)"}, {"compound": "CC(C)N1C(=O)N(c2ccccc2)CSC1=NC(C)(C)C", "outcome": "inactive"}, {"compound": "COc1cc(OC)nc(NC(=O)NS(=O)(=O)c2ncccc2OCC(F)(F)F)n1", "outcome": "inactive"}, {"compound": "COC(=O)N(C(=O)N1CO[C@@]2(C(=O)OC)Cc3cc(Cl)ccc3C2=N1)c1ccc(OC(F)(F)F)cc1", "outcome": "inactive"}, {"compound": "Clc1cccc(C(Cl)(Cl)Cl)n1", "outcome": "inactive"}, {"compound": "CC(C)N1C(=O)c2ccccc2NS1(=O)=O", "outcome": "inactive"}, {"compound": "O=C(Nc1ccccc1-c1ccc(Cl)cc1)c1cccnc1Cl", "outcome": "inactive"}, {"compound": "O=C(O)c1c(Cl)ccc2cc(Cl)cnc12", "outcome": "inactive"}, {"compound": "CNC(=O)Oc1cccc2ccccc12", "outcome": "inactive"}, {"compound": "CCOC(=O)C(C)OC(=O)c1cc(Oc2ccc(C(F)(F)F)cc2Cl)ccc1[N+](=O)[O-]", "note": "(stereo not given)", "outcome": "inactive"}, {"compound": "CC1(C)C(C(=O)OC(C#N)c2cccc(Oc3ccccc3)c2)C1(C)C", "note": "(stereo not given)", "outcome": "inactive"}, {"compound": "C=CCOC(=O)C(C)(C)OC(=O)c1cc(-n2c(=O)cc(C(F)(F)F)n(C)c2=O)ccc1Cl", "outcome": "inactive"}, {"compound": "Cc1ccc(N=CN(C)C=Nc2ccc(C)cc2C)c(C)c1", "outcome": "inactive"}, {"compound": "O=P(O)(O)CCCl", "outcome": "inactive"}, {"compound": "COCc1cnc(C2=NC(C)(C(C)C)C(=O)N2)c(C(=O)O)c1", "note": "(stereo not given)", "outcome": "inactive"}, {"compound": "CCCCC(O)(Cn1cncn1)c1ccc(Cl)cc1Cl", "note": "(stereo not given)", "outcome": "inactive"}, {"compound": "Nc1c(Cl)c(Cl)nc(C(=O)O)c1Cl", "outcome": "inactive"}, {"compound": "CCOc1nc(F)cc2nc(S(=O)(=O)Nc3c(Cl)cccc3Cl)nn12", "outcome": "inactive"}, {"compound": "CN=C=S", "outcome": "inactive"}, {"compound": "CC(C)NC(=O)N1CC(=O)N(c2cc(Cl)cc(Cl)c2)C1=O", "outcome": "inactive"}, {"compound": "CC(C)Oc1cccc(NC(=O)c2ccccc2C(F)(F)F)c1", "outcome": "inactive"}, {"compound": "COCC(=O)N(c1c(C)cccc1C)C(C)C(=O)OC", "note": "(stereo not given)", "outcome": "inactive"}, {"compound": "CC(C)=CC1C(C(=O)OCc2coc(Cc3ccccc3)c2)C1(C)C", "note": "(stereo not given)", "outcome": "inactive"}, {"compound": "COP(=S)(OC)SCn1nnc2ccccc2c1=O", "outcome": "inactive"}, {"compound": "N#CN=C1SCCN1Cc1ccc(Cl)nc1", "outcome": "inactive"}, {"compound": "Clc1nc(Cl)nc(Nc2ccccc2Cl)n1", "outcome": "inactive"}, {"compound": "COC(=O)NS(=O)(=O)c1ccc(N)cc1", "outcome": "inactive"}, {"compound": "CC(C)(C)C(=O)C(Oc1ccc(Cl)cc1)n1cncn1", "note": "(stereo not given)", "outcome": "inactive"}, {"compound": "CCCC(=NOCC)C1=C(O)CC(CC(C)SCC)CC1=O", "note": "(stereo not given)", "outcome": "inactive"}, {"compound": "CCOP(=O)(OCC)Oc1nc(Cl)c(Cl)cc1Cl", "outcome": "inactive"}, {"compound": "CCNP(=S)(OC)O/C(C)=C/C(=O)OC(C)C", "note": "(stereo not given)", "outcome": "inactive"}, {"compound": "CC1(C)CON(Cc2ccccc2Cl)C1=O", "outcome": "inactive"}, {"compound": "COc1ccc(-c2ccccc2)cc1NNC(=O)OC(C)C", "outcome": "inactive"}, {"compound": "N#Cc1c[nH]cc1-c1cccc2c1OC(F)(F)O2", "outcome": "inactive"}, {"compound": "COP(=O)(OC)O/C(C)=C/C(=O)N(C)C", "outcome": "inactive"}, {"compound": "CCOP(=S)(OCC)Oc1nc(Cl)n(C(C)C)n1", "outcome": "inactive"}]}]}
